Reference: PubChem BioAssay AID504832 (National Center for Advancing Translational Sciences (NCATS), 2011)
The campaign covered roughly 310,000 compounds. About 18,000 (5.8%) were called active. Another 22% or so got no clear call; they are omitted. Calls come from the whole dose curve; as a rule, active = well fitted inhibition curve with a large enough effect; inconclusive = small, poorly fitted or top-dose-only effect, or another doubt; inactive = no such curve, though single readings can be large or run the other way. What follows is part of a selection rich in actives, with near analogues and random picks from the rest. A call without a number means that no potency is given here.

Experiment: Primary qHTS for delayed death inhibitors of the malarial parasite plastid, 48 hour incubation
Conditions: P. falciparum luciferase growth in erythrocytes; series mostly up to 28.7 µM
Procedure, shortened: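 Compounds are pin-transferred into medium, infected erythrocytes (2% hematocrit, 0.1% parasitemia final) are added, and plates sit one parasite generation at 37 C in 5% CO2. Detection reagent is then added and luminescence measured.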
Potency is the fitted concentration of half-maximal effect.

Compound | Potency
O=C(NCC(=O)N1CCCCCCC1)c1ccccc1Cl | inactive
CC1C(=O)N(Cc2ccccc2)c2ccccc2N1C(=O)c1ccccc1 (configuration not stated) | inactive
COc1ccc(C2CC(c3cccs3)=NN2C(=O)CCC(=O)O)cc1OC (configuration not stated) | inactive
CC(Sc1nnc(-c2cccs2)n1C1CC1)C(=O)NCC1CCCO1 (configuration not stated) | inactive
CC(C)(C)NC(=O)Cn1cnc([N+](=O)[O-])n1 | inactive
COc1ccc(N(CC(=O)N2CCCCCC2)S(=O)(=O)c2ccccc2)cc1 | inactive
COc1ccccc1CNS(=O)(=O)c1cc2c3c(c1)CCC(=O)N3CCC2 | inactive
O=C(Nc1ncccc1O)c1ccc(S(=O)(=O)N2CCCCCC2)cc1 | 4.15 µM (active)
Cn1cc(CNC(=O)c2ccc(OC3CCN(Cc4ccccn4)CC3)cc2)cn1 | inactive
O=C(Nc1ccc(OCC(=O)N2CCOCC2)cc1)c1cc(F)c(F)cc1Cl | inactive
COc1cccc(N(CC(=O)NC2CCCC2)C(=O)Cn2nnc(-c3ccc(C)cc3)n2)c1 | inactive
O=C(CSc1nnc(-c2cccs2)n1Cc1ccccc1)N1CCc2ccccc2C1 | 6.57 µM (active)
O=C(Nc1cccc(F)c1)c1ccc(S(=O)(=O)N2CCCC2)cc1 | inactive
COc1ccc(C2(O)C(=O)Nc3ccccc32)cc1 (configuration not stated) | inactive
CCS(=O)(=O)Nc1ccc(C2=NN(C(C)=O)C(c3cccs3)C2)cc1 (configuration not stated) | inactive
CC(=O)c1ccc(NC(=O)Cn2c(=O)oc3ccccc32)cc1 | inactive
COc1cc(C(=O)N(C)Cc2cccc(OC)c2OC)ccc1OCC(=O)Nc1cccc(C(F)(F)F)c1 | 11.7 µM (active)
O=C(CCN1C(=O)C2CCCCC2C1=O)Nc1ccc(OC(F)F)cc1 (configuration not stated) | inactive
COc1ccc(CNC(=O)C2CCN(C(=O)c3ccccc3)CC2)cc1 | inactive
Cc1ccc(C(=O)NCCc2nnc(SCC(=O)Nc3cccc(C(=O)O)c3)n2C)cc1 | inactive
CCOc1ccc(NC(=O)c2cccc3c2C(=O)N(CC2CCCO2)C3)cc1 (configuration not stated) | inactive
COCCn1c(SCC(=O)Nc2nc(C)cs2)nnc1C(C)C | inactive

Compound | Potency
O=C(O)/C=C/c1ccc(OCCCF)cc1 | inactive
Cc1ccc(-c2nnn(CC(=O)N(Cc3ccco3)C(C(=O)NC(C)(C)C)c3ccncc3)n2)o1 (configuration not stated) | 14.7 µM (active)
COCCNc1ncnc2c1nc1n2CCCC1 | inactive
CCC(=O)Nc1cccc(NC(=O)c2cccnc2)c1 | inactive
CC(Cc1ccccc1)NCCC(c1ccccc1)c1ccccc1 (configuration not stated) | 10.4 µM (active)
CC(=O)NC12CC3CC(C1)CC(C(=O)N1CCN(C(=O)c4ccco4)CC1)(C3)C2 | inactive
COc1ccccc1/C=C1\SC(=O)N(CCC(=O)N(C)C2CCS(=O)(=O)C2)C1=O (configuration not stated) | inactive
Cc1ccc2c(C)c(C(=O)N(C)Cc3ccncn3)oc2c1C | inactive
COC(=O)C1=C(c2ccc(F)cc2OCc2ccccc2)C[C@@H]2CC[C@H]1N2C(=O)NCc1ccc(Cl)cc1 | 11.7 µM (active)
O=C(NCCCn1ccnc1)c1cc(Br)c(Br)s1 | inactive
COc1cccc(NC(=O)CSc2nnc(-c3cccnc3)o2)c1 | inactive
Cc1cccc(N(C)C(=O)c2cc(S(=O)(=O)N3CCCCC3)c[nH]2)c1 | inactive
CCOC(=O)N1CCN(Cc2nc(N)nc(Nc3ccc(C)cc3)n2)CC1 | inactive
COc1ccc(-c2n[nH]c(C)c2-c2ccc(OC)c(OC)c2)c(O)c1 | 13.1 µM (active)
CC1CC(C)CN(S(=O)(=O)c2cccc3nonc23)C1 (configuration not stated) | inactive
O=C(OCC(=O)N1CCc2ccccc21)C1CCCN1S(=O)(=O)c1ccc(Cl)cc1 (configuration not stated) | inactive
COC(=O)C1(C)NC(c2ccc(F)cc2)C2C(=O)N(c3ccccc3)C(=O)C21 (configuration not stated) | inactive
COc1ccc(CN2C(=O)CN=C2Nc2ccc(C)cc2C)cc1 | inactive
Cc1ccc(NC(=O)CN(C)C(=O)Cn2nnc(-c3ccccc3)n2)cc1 | inactive
COc1ccc(C(C(=O)NC2CCCCC2)N(C(=O)Cc2c[nH]c3ccccc23)c2ccccc2)cc1OC (configuration not stated) | 13.1 µM (active)
OCC1(Cc2ccccc2)CCN(Cc2cc3ccccc3o2)CC1 | inactive
COc1ccc(Cl)cc1C(=O)OCC(=O)NCc1cccs1 | inactive

Compound | Potency
O=C(COc1ccc(Cl)cc1Cl)N/N=C/c1ccccn1 | inactive
Cc1ccc(-c2nnc(Nc3ccc(C(=O)N(C)C)cc3)c3ccccc23)cc1S(N)(=O)=O | 9.28 µM (active)
CN(C)C(=O)c1ccc(NC(=O)c2ccccc2-c2ccccc2)cc1 | inactive
COc1ccc(CN2CCN(C(=O)c3cc(C4CC4)nn3-c3ccccc3)CC2)cc1F | 8.28 µM (active)
COc1cc(/C=C/C(=O)N2c3ccccc3Sc3ccc(C(F)(F)F)cc32)cc(OC)c1OC | inactive
Cc1ccccc1-c1nc(C#N)c(NCc2ccco2)o1 | inactive
CC(C)c1ccc(OCC(O)Cn2cnc3ccccc32)cc1 (configuration not stated) | 11.7 µM (active)
CCOC(=O)c1ccc(NC(=O)c2cccnc2)cc1 | inactive
O=c1c2cc3c(=O)n(CC4CCCO4)c(=O)c3cc2c(=O)n1CC1CCCO1 (configuration not stated) | inactive
CC(=O)Nc1ccc(NC(=O)CSc2nnnn2C2CCCCC2)cc1 | inactive
CCOC(=O)c1ccc(NC(=O)c2nc[nH]c2C(=O)NCc2ccccc2)cc1 | inactive
Cc1ccc(S(=O)(=O)NCC(=O)Nc2ccc3c(c2)OCCO3)cc1 | inactive
CN(CC(=O)NCc1cccnc1)S(=O)(=O)c1cc(Cl)ccc1Cl | inactive
COc1ccc(C2=NS(=O)(=O)N(C)C(C(=O)NC(C)c3ccccc3)=C2)cc1 (configuration not stated) | inactive
COC(=O)C1=C(c2cccc(OCc3ccccc3)c2)C[C@@H]2CC[C@H]1N2C(=O)NCc1ccc(Br)cc1 | 11.7 µM (active)
Cc1sc2nc(CSCC(=O)NC3CCCCC3)[nH]c(=O)c2c1C | inactive
Cc1occc(=O)c1OCc1ccc(F)cc1 | inactive
Cc1ccc(C)c(NC(=O)COC(=O)CSc2ccccc2)c1 | inactive
CC(=O)NC(=O)c1ccccc1O | inactive
Cc1cc(=O)cc(C)n1-c1ccc(Cl)c(Cl)c1 | inactive
NS(=O)(=O)c1cccc(NC(=O)CC23CC4CC(CC(Br)(C4)C2)C3)c1 | inactive
Cc1cccc(Nc2nnc(SCC(=O)c3c(N)n(C4CC4)c(=O)[nH]c3=O)s2)c1C | 11.7 µM (active)

Compound | Potency
CCC1Oc2ccccc2N(CC(=O)NCCCN2CCN(CC)CC2)C1=O (configuration not stated) | inactive
COc1ccc(C(C(=O)NC2CCCCC2)N(C(=O)c2snc(C(N)=O)c2N)c2ccccc2OC)cc1 (configuration not stated) | 14.7 µM (active)
Cc1oc2c(c1C(=O)N1CCOCC1)C(=O)c1ccccc1C2=O | 4.15 µM (active)
C#CCOCCOCCOCCNc1nc(N2CCN(C(=O)[C@H](C(C)C)n3cc(CCO)nn3)CC2)nc(N2CCN(C(=O)[C@H](C(C)C)n3cc(CCO)nn3)CC2)n1 | inactive
CCc1ccc(N(C(=O)c2csnn2)C(C(=O)NC2CCCCC2)c2ccncc2)cc1 (configuration not stated) | inactive
CCN(C(=O)COC(=O)c1c(C)nn(-c2ccccc2)c1Cl)c1c(N)n(Cc2ccccc2)c(=O)[nH]c1=O | 10.4 µM (active)
CCOC(=O)N1CCN(C(=O)c2ccc3c(c2)N(Cc2ccc(C)cc2)CCS3)CC1 | 13.1 µM (active)
O=C1c2cccc(OCC(=O)N3N=C(c4cccs4)CC3c3ccc(F)cc3)c2CCN1Cc1ccccc1 (configuration not stated) | 7.38 µM (active)
C[N+]12CN3CN(CN(C3)C1)C2 | 13.1 µM (active)
Cc1cc2nc(-c3ccc(NC(=O)c4cccnc4)cc3)oc2cc1C | inactive
Cc1cccn2c(=O)nc(SCC(=O)NCc3ccccc3Cl)nc12 | inactive
COC(=O)c1ccc(CSc2nnc(N)s2)o1 | inactive
O=C(COc1ccccc1Cl)N1CCCCCCC1 | inactive
O=S(=O)(Nc1cccc(-n2cnnn2)c1)c1cnc(Cl)c(Cl)c1 | inactive
COC(=O)c1sccc1NC(=O)c1ccc(Cl)cc1 | inactive
COC(=O)c1c(C)[nH]c(C(=O)NCCc2ccc(S(N)(=O)=O)cc2)c1C | inactive
CCCCC(=O)Nc1ccc2c(c1)OCCO2 | inactive
CN(C)c1nc(Nc2ccc(Cl)c(Cl)c2)nc(N(C)C)n1 | inactive
CCC(c1nnc(SCC(=O)NNC(=O)c2ccccc2)n1Cc1ccccc1)N(C)C (configuration not stated) | inactive
CCN(CC)c1ccc(C2C3CCCCC3(O)CCN2CC(=O)Nc2ccccc2)cc1 (configuration not stated) | inactive
COc1cc([N+](=O)[O-])cc([N+](=O)[O-])c1NC(=O)N1CCOCC1 | inactive
COc1cc(/C=C2\CCCc3c2nc2ccccc2c3C(=O)O)cc(Cl)c1O | inactive

Compound | Potency
CCN(C(=O)COC(=O)c1sccc1C)c1c(N)n(Cc2ccccc2)c(=O)[nH]c1=O | inactive
CCOC(=O)CNC(=O)N1c2ccccc2Sc2ccccc21 | inactive
O=C(Nc1ncccc1O)c1ccc(S(=O)(=O)N2CCCC2)cc1 | 3.29 µM (active)
C#CCOCCOCCOCCNc1nc(N2CCN(C(=O)[C@H](CCC(=O)O)n3cc(C(N)CO)nn3)CC2)nc(N2CCN(C(=O)[C@H](Cc3ccc(O)cc3)n3cc(C(N)[C@H](C)CC)nn3)CC2)n1 (some centres not stated) | inactive
COc1cc(CO)ccc1OCC(=O)Nc1cccc2ccccc12 | inactive
CC(Sc1nnc(-c2ccccc2F)n1C1CC1)C(N)=O (configuration not stated) | inactive
CC(C)c1csc(CN2CCC(CO)(Cc3ccccc3)CC2)n1 | inactive
Cc1ccc(SCc2c(C(=O)N/N=C/c3cccnc3)nnn2-c2nonc2N)cc1 | inactive
O=C(Nc1nnc(C2CC2)s1)c1cc(Cl)sc1Cl | inactive
COc1ccc(C(=O)NC2CC2)cc1OC1CCN(C/C=C/c2ccccc2)CC1 | inactive
CCCc1nc2c(C)cc(-c3nc4ccccc4n3C)cc2n1Cc1ccc(-c2ccccc2C(=O)O)cc1 | 3.79 µM (active)
COc1ccc(C2(C)NC(=O)N(CC(=O)c3ccc4c(c3)OCO4)C2=O)cc1 (configuration not stated) | inactive
O=C(Cc1ccccc1Cl)N1CCOCC1 | inactive
Cc1cc(C)c(S(=O)(=O)Nc2c(C)n(C)n(-c3ccccc3)c2=O)cc1[N+](=O)[O-] | inactive
CCOc1cccc(=O)c2c(C)n(CC3CCCO3)c(C)c12 (configuration not stated) | 14.7 µM (active)
COc1ccc(S(=O)(=O)NCc2ccc(C(=O)N(C)Cc3ccco3)cc2)cc1 | inactive
CC1CCCCN1CC(=O)NCc1ccc2c(c1)OCO2 (configuration not stated) | inactive
CC(=O)Nc1ccc(Nc2ncnc3c2nnn3Cc2ccccc2Cl)cc1 | inactive
CCC(c1nnnn1C1CCCC1)N(Cc1cccs1)Cc1cc2cccc(C)c2[nH]c1=O (configuration not stated) | 10.4 µM (active)
